We go through 40 compounds from PubChem BioAssay (Tox21).

Results filed as inconclusive are left out. Where a call stands in place of a potency, no number is given. The source made the active and inactive calls. The call rests on the fitted dose curve; in most records, active means well fitted inhibition curve with a large enough effect in the repeat runs; inconclusive means weak or mixed curves; inactive means no such curve, though single readings can be large or run the other way.

The experiment is described as follows: qHTS assay to identify small molecule antagonists of the thyroid receptor (TR) signaling pathway (AID 743065). Further: nearly all actives have a fitted effect of over 55% in size. The conditions noted are these: GH3.TRE-Luc, T3-stimulated luciferase inhibition, 23.5 h; series mostly up to 70.3 µM; activity, negative = inhibition: at the top concentration. The source says:
U.S. Tox21 Program National Center for Advancing Translational Sciences [NCATS] NIH Chemical Genomics Center [NCGC] U.S. Environmental Protection Agency [EPA] National Institutes of Environmental Health Sciences [NIEHS] National Toxicology Program [NTP] U.S. Food and Drug Administration [FDA] Tox21 Assay Overview: Thyroid receptor (TR), a nuclear hormone receptor, plays an important role in development, proliferation, differentiation, metabolism, brain function, and cardiovascular system. […] To profile the Tox21 10K compound library in TR signaling, a cell-based GH3-TRE-Luc assay (GH3.TRE-Luc cell line, developed by the laboratory of Dr. Albertinka J. Murk, Wageningen University) was used to measure the inhibition of TR. GH3 (rat pituitary tumor) cells stably expressing a TR activity sensor consisting of two TR response elements and a luciferase reporter gene.
Tox21 Assay Protocol Summary: GH3.TRE-Luc cells were dispensed at 1500 cells/4 uL/well into 1536-well white solid bottom plates using a Multidrop Combi dispenser (Thermo Fisher Scientific Inc., Waltham, MA). After the assay plates were incubated at 37 C for 4 hours, 23 nL of library compound or DMSO controls was transferred to the assay plates by a pintool station (Kalypsys, San Diego, CA), followed by addition of 1 ul of T3 (1 nM, final concentration in the wells) to stimulate TR transactivation. The assay plates were incubated at 37 C for 23.5 h, and then 1 uL of CellTiter-Fluor reagent (Promega, Madision, WI) of measuring cytotoxicity was added to each well using a Bioraptr Flying Reagent Dispenser (FRD) workstation (Beckman Coulter, Indianapolis, IN, USA). The plates were incubated at 37 C and 5% CO2 for additional 30 min, and fluorescence intensity was measured by a ViewLux plate reader (PerkinElmer, Shelton, CT). For measuring luciferase reporter gene activity, 4 uL of ONE-Glo Luciferase Assay reagent (Promega) was added to each well using a Bioraptr FRD (Beckman Coulter), followed by 30 min incubation at room temperature. The luminescence intensity of plates was recorded by a ViewLux plate reader (PerkinElmer, Shelton, CT).
(Quantitative high-throughput screening tests each substance at several concentrations.)
With `CC(C)CCCCCCCOC(=O)CCCCC(=O)OCCCCCCCC(C)C`, the Potency result was “inactive”.
Turning to `CN(C)c1ccc(Cc2ccc(N(C)C)cc2)cc1`, the Potency result is “inactive”.
For the compound `COC(=O)CCCC(=O)OC`, the Potency result was “inactive”.
For the compound `CCNC(=S)NCC`, the Potency result is “inactive”.
Still for that read-out and setting: for `Clc1ccccn1` the value was “inactive”; for `C=C(C)CNCC`, “inactive”; for `CCCCCCCCCCO`, “inactive”.
For `CC(C)OP(=O)(CP(=O)(OC(C)C)OC(C)C)OC(C)C`, the “activity, negative = inhibition” value was 15.5% (inactive).
As for `OCc1ccccc1`, the Potency result was “inactive”.
The same measure, in the same setting: as for `OCc1cccc(Oc2ccccc2)c1`, the entry is “inactive”.
As for `CC1(C)NC(=O)NC1=O`, the Potency result was “inactive”.
On to `COCCOC(=O)c1ccccc1C(=O)OCCOC`, for which the Potency result is “inactive”.
The same measure, in the same setting: for `CC(=O)OCCOC(C)=O` the value was “inactive”.
As for `C=CCc1ccc(OC)c(OC)c1`, the Potency result is “inactive”.
Consider `C=C(C)C(=O)OCC(C)C`, for which the Potency entry was “inactive”.
On the same count and under the same terms, as for `NCCN1CCNCC1`, the entry is “inactive”; as for `CCCCC(C=O)CC` (stereo not given), “inactive”.
The same measure, in the same setting: for `COc1cc(OC)c(C(=O)CCCN2CCCC2)c(OC)c1` the value was “inactive”; for `O=[N+]([O-])c1ccc2nc[nH]c2c1`, “inactive”; for `COCCCN`, “inactive”.
Regarding `C[Si]1(C)O[Si](C)(C)O[Si](C)(C)O[Si](C)(C)O1`, the Potency entry was “inactive”.
Still for that read-out and setting: for `CC(=O)OCc1ccco1` the value was “inactive”.
With `c1ccc2c(c1)Cc1ccccc1-2`, the “activity, negative = inhibition” value was -10.8% [at 95 µM] (inactive).
Take `CC(C)CC(C)O` (stereo not given): the Potency entry was “inactive”.
Still for that read-out and setting: as for `CC(C)=CCl`, the entry is “inactive”; as for `CCc1ccccc1CC`, “inactive”; as for `COc1ccc([N+](=O)[O-])cc1N`, “inactive”.
Turning to `C=CCCCCCCCCC(=O)O`, the “activity, negative = inhibition” value is 7.4% (inactive).
Take `CC1(C)CC(N)CC(C)(CN)C1` (stereo not given): the Potency result was “inactive”.
With `CCO[Si](CCC#N)(OCC)OCC`, the Potency entry is “inactive”.
Take `CC(C)CC(=O)CC(C)CC(C)C` (stereo not given): the Potency entry is “inactive”.
Same read-out and setting: as for `Brc1ccc(Br)c(Br)c1`, the entry is “inactive”; as for `O=C(O)c1ccc(C(=O)O)c(C(=O)O)c1`, “inactive”.
For `CC(=O)OCc1ccccc1`, the Potency entry was “inactive”.
Still for that read-out and setting: as for `CCCCCCCCCCCC(=O)OC`, the entry is “inactive”; as for `CC(C)(Oc1ccc(CCNC(=O)c2ccc(Cl)cc2)cc1)C(=O)O`, “inactive”; as for `N#Cc1ccccc1`, “inactive”.
In the case of `CCCCCCCCCCN`, the Potency result was “inactive”.
Take `O=C(O)Cn1c(=O)n(Cc2ccc(Br)cc2F)c(=O)c2ccc(Cl)cc21`: the “activity, negative = inhibition” value was -7.5% (inactive).
For `CCOC(=O)c1ccc(N)cc1`, the Potency entry is “inactive”.
